Reference: the supplement of paper PMC10849652
Of roughly 7,900 targets only a part is listed; those with a hit were picked by preference. About 0.6% of all pairs of compound and target were hits. Unmarked numbers belong to inactive results.

Tests used:
Test in all cases: log2 fold change, soluble protein after heating vs DMSO (PISA); higher = thermal stabilisation; K562 cells, 10 uM, 30 min; active = over 0.2 and 3.5 SD of the protein, either way, in both replicates (recomputed)
[1] = compound: C1=CC=C(C=C1)[C@H](COC2=CC3=C(C=C2)NC(=O)N3)NC(=O)C4=CC=CN(C4=O)CC5=CC(=C(C=C5)F)F
Outline: (§1)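 For each measurement, 10 μM compound was applied for 30 min to K562 cells at 2×10^6 cells/mL. Aliquots were heated for 3 min across 48°C-58°C, pooled, and extracted in PBS with 0.5% NP-40 at 4°C; the supernatant after 21,000xg for 90 min was soluble protein. This was quantified by TMTpro 16plex LC-MS/MS with channel sums equalised, and thermal stability was reported relative to control samples from duplicates, on a log2 fold-change scale.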

[2] = compound: CC1=C(SC2=C1C(=N[C@H](C3=NN=C(N32)C)CC(=O)N)C4=CC=C(C=C4)Cl)C
Outline: as §1

[3] = compound: CC1=C2C(=CC=C1)N=C(N(C2=O)C3=CC=CC=C3C)CN4C=NC5=C(N=CN=C54)N
Outline: as §1

[4] = compound: Cc1sc2c(c1C)C(c1ccc(Cl)cc1)=N[C@@H](CC(=O)OC(C)(C)C)c1nnc(C)n1-2
Outline: as §1

[5] = compound: c1ccc([C@@H]2C[C@H]2NC2CCNCC2)cc1
Outline: as §1

Sequence of UniProt A8MTT3 (A8MTT3 whole entry, looked up): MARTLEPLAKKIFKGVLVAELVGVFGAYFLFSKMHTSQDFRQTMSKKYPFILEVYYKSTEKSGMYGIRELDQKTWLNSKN
Sequence of UniProt Q9BWU1 (Q9BWU1 whole entry, looked up): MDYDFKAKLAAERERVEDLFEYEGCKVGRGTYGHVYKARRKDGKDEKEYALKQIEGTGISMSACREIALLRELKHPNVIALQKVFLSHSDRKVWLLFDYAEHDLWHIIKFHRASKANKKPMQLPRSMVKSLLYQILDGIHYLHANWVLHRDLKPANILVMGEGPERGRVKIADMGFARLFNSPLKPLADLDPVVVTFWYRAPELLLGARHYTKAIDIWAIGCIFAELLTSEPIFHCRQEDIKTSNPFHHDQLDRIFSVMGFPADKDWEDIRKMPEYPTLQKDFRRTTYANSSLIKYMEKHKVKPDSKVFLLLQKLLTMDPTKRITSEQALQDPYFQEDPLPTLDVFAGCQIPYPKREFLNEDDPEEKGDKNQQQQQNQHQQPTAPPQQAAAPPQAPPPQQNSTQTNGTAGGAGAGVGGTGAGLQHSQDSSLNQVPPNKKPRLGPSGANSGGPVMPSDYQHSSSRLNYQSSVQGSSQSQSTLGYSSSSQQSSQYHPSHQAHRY
Sequence of UniProt Q9UJA2 (Q9UJA2 whole entry, looked up): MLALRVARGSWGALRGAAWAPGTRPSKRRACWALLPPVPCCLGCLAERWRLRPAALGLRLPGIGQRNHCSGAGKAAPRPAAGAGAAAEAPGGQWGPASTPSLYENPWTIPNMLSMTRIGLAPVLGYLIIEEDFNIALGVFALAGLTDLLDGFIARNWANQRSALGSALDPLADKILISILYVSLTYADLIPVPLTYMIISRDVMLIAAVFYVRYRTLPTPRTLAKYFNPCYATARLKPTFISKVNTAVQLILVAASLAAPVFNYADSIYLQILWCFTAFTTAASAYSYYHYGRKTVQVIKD
Sequence of UniProt Q8N668 (Q8N668 whole entry, looked up): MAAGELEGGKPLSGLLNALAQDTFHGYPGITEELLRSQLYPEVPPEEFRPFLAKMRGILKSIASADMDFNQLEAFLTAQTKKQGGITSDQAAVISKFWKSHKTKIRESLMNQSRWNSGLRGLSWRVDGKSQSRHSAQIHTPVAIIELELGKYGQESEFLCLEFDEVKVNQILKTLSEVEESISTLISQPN
Sequence of UniProt Q53ET0 (Q53ET0 whole entry, looked up): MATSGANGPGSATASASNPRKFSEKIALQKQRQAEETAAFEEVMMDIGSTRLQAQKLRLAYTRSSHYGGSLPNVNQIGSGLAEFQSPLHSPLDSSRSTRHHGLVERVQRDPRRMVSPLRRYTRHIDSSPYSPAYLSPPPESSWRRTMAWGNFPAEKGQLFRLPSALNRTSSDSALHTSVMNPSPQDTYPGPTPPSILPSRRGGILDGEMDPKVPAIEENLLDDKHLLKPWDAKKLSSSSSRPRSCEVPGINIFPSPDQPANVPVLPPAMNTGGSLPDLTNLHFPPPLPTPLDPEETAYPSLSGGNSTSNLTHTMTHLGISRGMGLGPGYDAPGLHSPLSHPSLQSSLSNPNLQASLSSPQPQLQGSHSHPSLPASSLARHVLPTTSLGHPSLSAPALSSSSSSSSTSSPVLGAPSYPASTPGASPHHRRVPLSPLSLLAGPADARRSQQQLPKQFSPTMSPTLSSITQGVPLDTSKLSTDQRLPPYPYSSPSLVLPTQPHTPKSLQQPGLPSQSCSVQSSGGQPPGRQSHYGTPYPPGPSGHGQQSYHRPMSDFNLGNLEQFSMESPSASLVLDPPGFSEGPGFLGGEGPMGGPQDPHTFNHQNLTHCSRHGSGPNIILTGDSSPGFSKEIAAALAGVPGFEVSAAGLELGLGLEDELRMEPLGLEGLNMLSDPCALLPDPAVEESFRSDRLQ
Sequence of UniProt O75122 (O75122 whole entry, looked up): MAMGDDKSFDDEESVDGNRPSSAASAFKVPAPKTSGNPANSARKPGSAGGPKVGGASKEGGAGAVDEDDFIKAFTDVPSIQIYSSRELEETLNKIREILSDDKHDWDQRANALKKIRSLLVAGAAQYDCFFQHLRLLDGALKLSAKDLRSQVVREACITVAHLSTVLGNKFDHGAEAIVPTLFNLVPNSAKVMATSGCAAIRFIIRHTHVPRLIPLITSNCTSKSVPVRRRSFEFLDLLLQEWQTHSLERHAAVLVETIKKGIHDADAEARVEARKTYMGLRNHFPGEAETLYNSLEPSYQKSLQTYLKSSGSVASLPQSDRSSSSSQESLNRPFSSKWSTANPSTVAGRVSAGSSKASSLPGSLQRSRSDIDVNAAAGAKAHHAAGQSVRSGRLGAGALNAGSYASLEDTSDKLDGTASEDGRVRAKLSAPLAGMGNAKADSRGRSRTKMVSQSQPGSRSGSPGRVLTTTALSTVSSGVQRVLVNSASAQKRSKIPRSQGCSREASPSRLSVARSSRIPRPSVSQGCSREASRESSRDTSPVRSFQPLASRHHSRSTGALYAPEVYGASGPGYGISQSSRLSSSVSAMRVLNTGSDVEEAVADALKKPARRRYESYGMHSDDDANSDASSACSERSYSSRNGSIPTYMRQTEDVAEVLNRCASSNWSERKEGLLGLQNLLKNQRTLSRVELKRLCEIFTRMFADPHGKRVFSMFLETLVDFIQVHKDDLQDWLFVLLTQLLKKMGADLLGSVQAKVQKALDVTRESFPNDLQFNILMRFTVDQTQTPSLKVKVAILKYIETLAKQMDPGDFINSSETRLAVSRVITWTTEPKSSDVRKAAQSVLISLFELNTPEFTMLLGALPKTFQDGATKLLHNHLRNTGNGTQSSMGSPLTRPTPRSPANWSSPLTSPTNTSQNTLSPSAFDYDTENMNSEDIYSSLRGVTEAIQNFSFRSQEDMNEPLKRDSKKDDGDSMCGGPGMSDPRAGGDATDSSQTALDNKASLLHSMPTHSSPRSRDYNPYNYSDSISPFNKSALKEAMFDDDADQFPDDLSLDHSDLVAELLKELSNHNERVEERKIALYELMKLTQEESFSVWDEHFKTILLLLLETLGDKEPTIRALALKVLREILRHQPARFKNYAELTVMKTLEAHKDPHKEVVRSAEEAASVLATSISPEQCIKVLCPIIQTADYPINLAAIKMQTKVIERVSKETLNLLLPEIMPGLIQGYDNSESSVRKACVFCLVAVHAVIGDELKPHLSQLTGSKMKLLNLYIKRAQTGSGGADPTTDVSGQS
Sequence of UniProt Q8WUD6 (Q8WUD6 whole entry, looked up): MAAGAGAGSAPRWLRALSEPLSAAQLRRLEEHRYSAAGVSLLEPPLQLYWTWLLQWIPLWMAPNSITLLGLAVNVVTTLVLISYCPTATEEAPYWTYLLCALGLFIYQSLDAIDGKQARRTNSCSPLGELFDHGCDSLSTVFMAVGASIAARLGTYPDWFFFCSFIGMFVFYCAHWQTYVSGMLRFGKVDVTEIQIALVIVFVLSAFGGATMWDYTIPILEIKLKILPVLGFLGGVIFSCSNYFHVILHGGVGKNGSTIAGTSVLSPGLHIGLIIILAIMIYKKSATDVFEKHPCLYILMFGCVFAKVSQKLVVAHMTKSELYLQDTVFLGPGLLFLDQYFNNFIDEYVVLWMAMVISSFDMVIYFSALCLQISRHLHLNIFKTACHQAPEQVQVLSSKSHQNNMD
Sequence of UniProt O43529 (O43529 whole entry, looked up): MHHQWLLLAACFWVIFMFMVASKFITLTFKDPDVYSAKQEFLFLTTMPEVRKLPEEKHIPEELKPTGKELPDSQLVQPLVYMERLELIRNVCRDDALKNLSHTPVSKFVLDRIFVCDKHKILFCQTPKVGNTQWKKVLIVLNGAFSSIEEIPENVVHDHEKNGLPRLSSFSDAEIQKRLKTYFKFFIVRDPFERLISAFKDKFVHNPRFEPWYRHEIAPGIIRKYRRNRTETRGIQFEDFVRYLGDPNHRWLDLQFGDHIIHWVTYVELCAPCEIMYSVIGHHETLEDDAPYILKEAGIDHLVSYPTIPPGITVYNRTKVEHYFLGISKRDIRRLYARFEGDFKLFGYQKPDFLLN
Sequence of UniProt Q9H9S4 (Q9H9S4 whole entry, looked up): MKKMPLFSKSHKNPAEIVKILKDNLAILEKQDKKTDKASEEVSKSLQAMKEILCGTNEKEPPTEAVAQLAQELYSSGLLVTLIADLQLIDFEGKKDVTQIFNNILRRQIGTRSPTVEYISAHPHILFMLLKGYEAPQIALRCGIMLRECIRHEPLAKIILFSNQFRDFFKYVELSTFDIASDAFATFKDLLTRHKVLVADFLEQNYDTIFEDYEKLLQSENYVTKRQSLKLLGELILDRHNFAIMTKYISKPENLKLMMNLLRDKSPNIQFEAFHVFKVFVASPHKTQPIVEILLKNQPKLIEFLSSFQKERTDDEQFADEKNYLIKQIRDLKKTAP
Sequence of UniProt Q5BKX5 (Q5BKX5 whole entry, looked up): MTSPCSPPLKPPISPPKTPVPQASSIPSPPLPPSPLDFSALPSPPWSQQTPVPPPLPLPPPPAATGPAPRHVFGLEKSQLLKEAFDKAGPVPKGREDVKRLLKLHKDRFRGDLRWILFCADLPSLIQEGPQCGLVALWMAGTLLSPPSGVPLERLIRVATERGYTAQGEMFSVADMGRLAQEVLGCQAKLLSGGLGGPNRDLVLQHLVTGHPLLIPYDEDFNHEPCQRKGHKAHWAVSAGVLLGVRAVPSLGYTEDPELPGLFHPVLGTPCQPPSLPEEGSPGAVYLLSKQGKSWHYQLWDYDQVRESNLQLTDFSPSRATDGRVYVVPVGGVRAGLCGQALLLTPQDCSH
Sequence of UniProt Q9Y2V0 (Q9Y2V0 whole entry, looked up): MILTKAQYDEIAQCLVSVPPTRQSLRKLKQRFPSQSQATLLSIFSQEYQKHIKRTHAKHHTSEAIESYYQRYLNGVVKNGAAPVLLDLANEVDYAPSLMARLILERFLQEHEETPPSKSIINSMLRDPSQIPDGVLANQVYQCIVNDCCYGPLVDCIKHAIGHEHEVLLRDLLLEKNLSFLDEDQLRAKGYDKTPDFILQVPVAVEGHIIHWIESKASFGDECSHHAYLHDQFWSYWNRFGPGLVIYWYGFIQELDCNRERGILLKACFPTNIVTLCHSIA
Sequence of UniProt Q9P0B6 (Q9P0B6 whole entry, looked up): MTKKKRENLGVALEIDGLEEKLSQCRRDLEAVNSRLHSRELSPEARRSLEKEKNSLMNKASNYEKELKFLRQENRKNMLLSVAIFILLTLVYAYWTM

Target | log2 fold change [1] | log2 fold change [2] | log2 fold change [3] | log2 fold change [4] | log2 fold change [5]
CBS (UniProt P35520) | -0.029 | 0.07 | 0.016 | -0.014 | -0.026
COMMD1 (UniProt Q8N668) | 0.099 | – | 0.007 | 0.162 | –
CAV2 (UniProt P51636) | 0 | – | – | -0.046 | –
CPNE5 (UniProt Q9HCH3) | – | -0.16 | – | 0.146 | -0.035
CAB39L (UniProt Q9H9S4) | 0.088 | – | 0.201 | 0.285 | –
CRLS1 (UniProt Q9UJA2) | – | -0.005 | -0.034 | -0.01 | 0.003
CDK19 (UniProt Q9BWU1) | – | 0.035 | 0.05 | 0.021 | 0.019
CHST10 (UniProt O43529) | 0.004 | -0.064 | – | -0.052 | 0.044
COMMD3-BMI1 (UniProt R4GMX3) | – | -0.114 | – | 0.002 | 0.154
CLASP2 (UniProt O75122) | 0.059 | 0.117 | – | – | -0.222
CFAP47 (UniProt Q6ZTR5) | 0.068 | – | 0.173 | – | –
CHAF1A (UniProt Q13111) | 0.045 | -0.026 | – | – | -0.045
COG2 (UniProt Q14746) | – | 0.063 | – | 0.141 | -0.004
CD84 (UniProt Q9UIB8) | – | 0.167 | – | -0.079 | 0.086
C5orf30 (UniProt Q96GV9) | – | – | – | -0.417 | –
C1D (UniProt Q13901) | -0.019 | – | 0.028 | 0.074 | –
C19orf54 (UniProt Q5BKX5) | – | -0.014 | 0.059 | 0.004 | 0.114
C15orf41 (UniProt Q9Y2V0) | – | 0.081 | 0.014 | -0.011 | 0.149

Target | log2 fold change [1] | log2 fold change [2] | log2 fold change [3] | log2 fold change [4] | log2 fold change [5]
CDCA2 (UniProt Q69YH5) | – | 0.035 | 0.05 | -0.003 | -0.077
CCDC167 (UniProt Q9P0B6) | 0.153 | -0.037 | – | -0.124 | 0.073
CDK2AP2 (UniProt O75956) | 0.026 | -0.017 | – | – | 0.012
CRTC2 (UniProt Q53ET0) | 0.006 | – | -0.075 | 0.052 | –
COX7C (UniProt P15954) | -0.023 | – | -0.073 | -0.079 | –
CHPT1 (UniProt Q8WUD6) | – | 0.003 | – | -0.198 | 0.11
CKS2 (UniProt P33552) | -0.084 | – | – | -0.08 | –
CCNT2 (UniProt O60583) | – | – | – | 0.061 | –
CEBPZOS (UniProt A8MTT3) | -0.044 | – | -0.105 | -0.022 | –
CASP9 (UniProt P55211) | – | -0.045 | 0.102 | 0.05 | 0.12
CLCN5 isoform 2 (UniProt P51795) | – | 0.028 | -0.023 | 0.024 | -0.053
COX17 (UniProt Q14061) | – | 0.12 | 0.022 | -0.073 | -0.085
C6orf120 (UniProt Q7Z4R8) | -0.018 | – | 0.37 (active) | -0.038 | –
COPS3 isoform 2 (UniProt Q9UNS2) | 0.009 | – | 0.2 | 0.04 | –
CA1 (UniProt E5RIF9) | -0.021 | – | 0.187 | 0.143 | –
CASP8 isoform 9 (UniProt Q14790) | -0.013 | – | 0.052 | 0.033 | –
CRTC1 isoform 2 (UniProt Q6UUV9) | -0.036 | – | 0.018 | 0.046 | –
CNN1 (UniProt P51911) | – | 0.228 | -0.063 | -0.004 | 0.156
